Bioassay records as filed in PubChem BioAssay.
Shown are actives, neighbours in structure and some others; about 3.7% of the full set was active somewhere.
TIM10 inh = TIM10 yeast growth inhibition. S. cerevisiae TIM10 strain growth, BacTiter-Glo luminescence, 24 h. inhibition, % at 10 µM. 330,000 compounds, 1.4% hits. AID 463195;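 active means inhibition of 40% or more at the single tested concentration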;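 further: wild-type TIM10 isogenic control strain grown at permissive 25 °C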
PfHsp90 set2 = reduces growth (ATP signal) of yeast expressing P. falciparum Hsp90; 310,000 compounds, 0.32% hits; S. cerevisiae expressing PfHsp90, BacTiter-Glo ATP, 48 h; yeast lacking PDR1 and PDR3 efflux regulators; inhibition, % at 9.4 µM; AID 504621;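 active means every replicate shows inhibition above about 80%, whatever the replicate mean, limit read from the data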;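 further: 0% = DMSO neutral controls and 100% = 20 µM radicicol positive controls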
tim23-1 inh = growth inhibitors of tim23-1 mutant yeast; AID 463212; S. cerevisiae tim23-1 growth, BacTiter-Glo luminescence, 24 h; 330,000 compounds, 1.3% hits; inhibition, % at 20 µM;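 active means growth inhibition of the mutant yeast at or above 50%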;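 further: temperature-sensitive mutant grown at 25 °C; plate controls were DMSO-treated mutant yeast for no effect and medium wells lacking yeast for full effect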
V-ATPase pH = yeast V-ATPase proton transport regulation by pHLuorin; 350,000 compounds, 0.37% hits; S. cerevisiae, pHLuorin cytosolic pH fluorescence; response, % at 10 µM; AID 504577; in the data active means response mostly above about 7.3%, no sharp cut-off; inactive means mostly below about 5.4%; further: actives read high
tim10-1 inh = tim10-1 yeast growth inhibition | 330,000 compounds, 2.2% hits | S. cerevisiae tim10-1 ts strain growth, BacTiter-Glo, 24 h | inhibition, % at 20 µM;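 active means inhibition of at least 40%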;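 further: mutant grown at 25 °C; 0% = DMSO wells with yeast and 100% = wells holding no yeast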
tim10-1 conf = confirmation of tim10-1 mutant yeast growth inhibitors. shares compounds with tim10-1 inh. S. cerevisiae tim10-1 ts strain growth, BacTiter-Glo, 24 h. 7,400 compounds, 56% hits. inhibition, % at 20 µM;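 active means inhibition of yeast growth at or above a set limit in either of two repeat tests at 20 µM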;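 further: tim10-1 mutant grown at permissive 25 °C to find synthetic lethal compounds; 0% = DMSO yeast wells and 100% = medium wells without yeast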
Active calls of the source: *; / = not tested or not shown; ! = repeats disagree.

SMILES | TIM10 inh | PfHsp90 set2 | tim23-1 inh | V-ATPase pH | tim10-1 inh | tim10-1 conf
O=C(CCCOc1ccc(Cl)cc1Cl)n1nnc2ccccc21 | 25 | -5 | 46 | 4 | 54* | 39*
CCCC(=O)C1=C(O)C(C(=O)OC)C(C)(C)CC1=Nc1ccc(N)cc1 (stereo unspecified) | 17 | / | 28 | 2 | 42* | 28
CCCCCCCCn1c(N2CCN(c3cccc(Cl)c3)CC2)nc2c1c(=O)[nH]c(=O)n2C | 7 | -5 | 11 | -2 | 6 | /
CCc1ccc(S(=O)(=O)/N=C2\C=C(Nc3cccc(C(=O)O)c3)C(=O)c3ccccc32)cc1 | 27 | 8 | 32 | -1 | 23 | /
COc1ccc(-c2nnc(SCC(=O)N3CCc4ccccc4C3)o2)cc1 | 36 | -12 | 43 | 0 | 43* | 27
CCC1CCCCN1S(=O)(=O)c1ccc(C(=O)Nc2nnc(-c3cccs3)o2)cc1 (stereo unspecified) | 18 | -27 | 21 | -2 | 45* | 27
COc1ccc(C(c2c(C)[nH][nH]c2=O)c2c(C)[nH][nH]c2=O)cc1Br | 39 | -15 | 35 | 4 | 14 | /
Fc1ccc(NC(=S)Nc2cccc3ccccc23)cc1F | 23 | -2 | 35 | 0 | 42* | 30
CC(=O)N1c2ccc(S(=O)(=O)N3CCC(C(=O)N4CC(C)CC(C)C4)CC3)cc2CC1C (stereo unspecified) | 5 | 5 | 10 | 0 | 16 | /
O=C(CCl)N1CCN(S(=O)(=O)c2ccc3ccccc3c2)CC1 | 33 | 7 | 42 | 2 | 40* | 33*
CCC(CO)(CO)N(CC(=O)Nc1ccc(OC)cc1)CC(=O)Nc1ccc(OC)cc1 | -5 | 17 | 4 | -1 | 2 | /
COc1cc2c(cc1OC)C1=NC(=O)CN1C(SCc1ccccc1C)=N2 | 13 | 13 | 24 | -5 | 41* | 24
Nc1cccc(Nc2nc(OC(C(F)(F)F)C(F)(F)F)nc(OC(C(F)(F)F)C(F)(F)F)n2)c1 | 24 | -16 | 28 | -3 | 43* | 38*
CCCC(=O)N(CCN1CCOCC1)c1nc2c(C)ccc(C)c2s1 | 5 | 3 | 29 | 0 | 42* | -4
COc1ccc(CNC(=O)c2ccc(S(=O)(=O)N3CC(C)CC(C)C3)cc2)cc1OC (stereo unspecified) | / | -17 | / | -2 | / | /
COc1ccc([C@H]2/C=C\CN(C(=O)[C@H](Cc3ccccc3)NC(=O)OCC3c4ccccc4-c4ccccc43)CC(=O)N2Cc2ccc(F)cc2)cc1 | 4 | / | 14 | -1 | 95* | 19
CCn1c(SCC(=O)NC2=NCCS2)nnc1C(C)NC(=O)c1ccccc1Br (stereo unspecified) | -3 | 3 | 14 | 4 | 4 | /
COc1ccccc1CNS(=O)(=O)c1ccc2c(c1)CC(C)N2C(=O)C1CCC1 (stereo unspecified) | -8 | 0 | 15 | -4 | 23 | /
N#CCSc1nc2c(c(C3CC=CCC3)c1C#N)CCC2 (stereo unspecified) | 6 | -17 | 31 | -1 | 47* | 35*
COCCC(=O)NC12CC3CC(CC(C3)C1)C2 | -1 | / | 4 | 3 | 1 | /
CCCCC1CCC(C(=O)N(CCOC)c2c(N)n(CCCC)c(=O)[nH]c2=O)CC1 (stereo unspecified) | -1 | 20 | 11 | -2 | 19 | /
Cc1cc(/C=C2/SC(=S)N(c3cccc(C(F)(F)F)c3)C2=O)c(C)n1-c1cccnc1 | 30 | 2 | 27 | -5 | 50* | 25
CC(C)Nc1cc(C(F)(F)F)nc(-c2ccccn2)n1 | -13 | / | -10 | 6 | 35 | /
O=C(Nc1sc2c(c1C(=O)O)CCCCC2)c1ccco1 | 24 | -11 | 11 | 0 | 25 | /
COC(=O)c1ccc(Sc2nnnn2-c2ccccc2)c([N+](=O)[O-])c1 | 25 | 4 | 42 | 5 | 50* | 35*
SMILES | TIM10 inh | PfHsp90 set2 | tim23-1 inh | V-ATPase pH | tim10-1 inh | tim10-1 conf
O=C(O/N=C(/c1ccccc1)c1ccncc1)c1cccc(F)c1 | 39 | -16 | 37 | 0 | 29 | /
COc1ccccc1N1CCN(C(=O)c2ccc(CSc3ccccc3)cc2)CC1 | 28 | -12 | 40 | -4 | 40* | 40*
O=C(CCc1nnc2n(Cc3ccc(Cl)cc3)c(=O)c3ccccc3n12)N1CCN(c2ccccn2)CC1 | 15 | -37 | 31 | 4 | 44* | 19
COc1ccc(/C(C)=N/Nc2nc3ccccc3n3cnnc23)cc1OC | -1 | / | -17 | / | -10 | /
Cc1ccc(N2CC(C(=O)Nc3ccccc3OC(F)F)CC2=O)cc1 (stereo unspecified) | -4 | / | 18 | 1 | 5 | /
Cc1ccc(C(=O)N2CCN(c3cccc(Cl)c3)CC2)cc1C | 34 | -2 | 34 | -4 | 50* | 8
COC(=O)C1CCN(C(=O)c2ccc3nc(-c4cccc(OC)c4)oc3c2)CC1 | 24 | -13 | 30 | -1 | 42* | 31
